This is an account of results in PubChem BioAssay.

One may read the viability as a read-out of living cells in per cent, often relative to untreated cells. In general, inhibition refers to the drop in the measured response relative to a control, in per cent.

Records with an inconclusive call do not appear. Active and inactive are the calls of the source.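 Rule for the calls, unless noted: active = cell viability at or below a set limit in both duplicate runs, the limit being the all-compound median minus 4 SD (cut at about 23% in these data, passing the limit was not always enough); inconclusive = no clear call, values can overlap the other calls; inactive = the rest.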

Assay [1] is described as follows: reducers of endogenous Her2 protein level, primary screen, SKBR3 breast tumor cells, AlphaScreen, ATP viability (AID 461;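 active = Her2 level under about 52% in both replicate screens, with viability over 70% of control, limit read from the data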;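 for Her2 level: lower value means less Her2 protein in the cells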;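 for viability: percent of carrier control wells set as 100% viability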). The note with it: 18-24 h, measured here: SKBR3 viability, ATP luminescence, at 10 µM.
Assay [2] addresses Receptor tyrosine-protein kinase erbB-2 (Homo sapiens) (UniProt P04626). The description is as above. Particulars: 18-24 h, at 10 µM, stronger effect = lower value.
A short description of assay [3]: SK-BR-3 cell growth inhibitors, pilot screen, 24 h, human (AID 572;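 active = viability at or below 10% of carrier control in both of two separate runs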;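 note: compound exposure lasted between 18 and 24 h rather than exactly 24 h; 100% = carrier-treated control wells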). Particulars: SK-BR-3 viability, CellTiter-Glo luminescence, at 10 µM, stronger effect = lower value. For orientation: ATP-based viability assays read luminescence as a measure of living cells.
Assay [4] in a line: HUVEC growth inhibition – cell-based, human, primary screen (AID 575;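 active = viability at or below 30% in both replicate assays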;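 note: 100% = median of untreated cell wells with 0.1% DMSO on each plate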). Particulars: HUVEC proliferation, CellTiter-Glo luminescence, 72 h; at 10 µM; stronger effect = lower value.
The nature of assay [5]: growth inhibitors of H69AR lung tumor, primary screen, human, duplicate replicates (AID 580;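 active = viability at or under a set limit in both replicates, limit being median viability minus 3 SD, cut at about 48% in these data, passing the limit was not always enough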;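 note: 100% = mean luminescence of untreated wells and 0% = no signal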). Particulars: H69AR lung tumor cells viability, ATP luminescence, 72 h; at 10 µM; stronger effect = lower value.
A short description of assay [6]: reversal of MRP1-mediated doxorubicin resistance, pilot screen, H69AR cells, doxorubicin co-treatment (AID 601;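 active = viability loss from added drug above about 55%, and viability with drug at most 40%, in both replicates, limit read from the data, passing the limit was not always enough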). The note with it: CellTiter-Glo, 72 h, at 10 µM; for differential viability (reversal): stronger effect = higher value.
Assay [7] is described as follows: 384-well plate pilot, post-Golgi transport modulator project, inhibition of yeast transport mutant growth (AID 636; in the data active = inhibition above about 31%). Particulars: absorbance 615 nm, about 18 h, stronger effect = higher value.
Assay [8] is described as follows: growth suppression of yeast trafficking mutant, preliminary HTS, modulators of trafficking downstream of Golgi apparatus project, 1536-format plate, OD 615 nm (AID 637; in the data active = inhibition above about 30%). The note with it: yeast transport mutant growth, absorbance 615 nm, 18 h; stronger effect = higher value.
Assay [9] in a line: OD615 S. cerevisiae growth inhibition, permissive medium, pilot counter-assay, permissive growth control for S. cerevisiae lifespan shortening project (AID 705;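 active = growth inhibition above 25% in both replicates, a cutoff set 3 SD above the mean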). Particulars: OD615, 24 h, at 10 µM, stronger effect = higher value.
Assay [10] in a line: Restrictive medium S. cerevisiae growth inhibition, OD615, pilot screen of yeast lifespan reduction project, restrictive growth control (AID 706;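 active = growth inhibition above a set limit, 3 SD over mean compound inhibition, in both replicates, cut at about 43% in these data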;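 note: modified DeaD lifespan yeast strain shifted to restrictive glucose medium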). The note with it: OD615, 48 h, at 10 µM, stronger effect = higher value.
The nature of assay [11]: viability gain of MRP-1-high H69AR cells under doxorubicin, pilot screen, MRP-1 activator project, CellTiter-Glo, duplicate (AID 807;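 active = viability increase at or above a cutoff of the median across tested compounds plus 3 SD, cut at about 8.5% in these data, passing the limit was not always enough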;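 note: compound pretreatment 18-22 h then 72 h combined with doxorubicin; 0% = doxorubicin alone and 100% = vehicle without doxorubicin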). The note with it: H69AR viability with doxorubicin, CellTiter-Glo luminescence; at 10 µM; stronger effect = higher value.
The nature of assay [12]: growth suppression of beta-catenin knockout HCT116, pilot screen, human colon tumor cells (AID 823).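 Note: 0% = wells killed by 20 µM Hyamine and 100% = untreated DMSO cell wells.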 The note with it: CellTiter-Glo, 60 h, at 10 µM, stronger effect = lower value.
Assay [13] in a line: growth suppression of PTEN-deleted HCT116, pilot screen, cell-based, HCT116 clonal line, CellTiter-Glo (AID 824;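 active = viability at or below 27.92% in each of two runs, the all-compound median minus 4 SD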;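 note: 0% = 20 µM Hyamine control and 100% = vehicle cell control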). Particulars: 60 h, at 10 µM, stronger effect = lower value.
A short description of assay [14]: inhibitors of the yeast RAM network, pilot screen, dse1pr::URA3 reporter, 5-FOA selection (AID 869;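 active = inhibition over a set limit, the all-compound mean plus 3 SD, in both replicate runs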;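 note: 0% = DMSO wells with no growth and 100% = 10 µM 1-NA-PP1 with full growth; RAM network block rescues cells from 5-FOA so hits raise OD615 growth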). The note with it: S. cerevisiae dse1pr::URA3 5-FOA growth, OD615, 2 d; at 10 µM; stronger effect = higher value; strain carries analog-sensitive mutant Cbk1 kinase.
The nature of assay [15]: RAM signaling pathway blockade in yeast – S. cerevisiae, Pdr1DBD-CYC8 efflux-inhibited sensitized strain, primary screen (AID 1298;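 active = RAM network inhibition above 8.4% in each of two replicates, 3 SD over the compound average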;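 note: 0% = DMSO untreated cells without growth and 100% = 10 µM 1-NA-PP1 full growth; higher means more yeast growth rescued from 5-FOA killing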). Particulars: S. cerevisiae cbk1-as DSE1-URA3 strain, 5-FOA growth OD615, 2 d; at 50 µM; stronger effect = higher value.
Setting [16] is: H69AR cells + 2 uM doxorubicin, measured here: viability with 2 uM doxorubicin, stronger effect = lower value.
[17] abbreviates: H69AR cells, compound alone cytotoxicity.

Receptor tyrosine-protein kinase erbB-2 (Homo sapiens), sequence (P04626 whole entry, looked up): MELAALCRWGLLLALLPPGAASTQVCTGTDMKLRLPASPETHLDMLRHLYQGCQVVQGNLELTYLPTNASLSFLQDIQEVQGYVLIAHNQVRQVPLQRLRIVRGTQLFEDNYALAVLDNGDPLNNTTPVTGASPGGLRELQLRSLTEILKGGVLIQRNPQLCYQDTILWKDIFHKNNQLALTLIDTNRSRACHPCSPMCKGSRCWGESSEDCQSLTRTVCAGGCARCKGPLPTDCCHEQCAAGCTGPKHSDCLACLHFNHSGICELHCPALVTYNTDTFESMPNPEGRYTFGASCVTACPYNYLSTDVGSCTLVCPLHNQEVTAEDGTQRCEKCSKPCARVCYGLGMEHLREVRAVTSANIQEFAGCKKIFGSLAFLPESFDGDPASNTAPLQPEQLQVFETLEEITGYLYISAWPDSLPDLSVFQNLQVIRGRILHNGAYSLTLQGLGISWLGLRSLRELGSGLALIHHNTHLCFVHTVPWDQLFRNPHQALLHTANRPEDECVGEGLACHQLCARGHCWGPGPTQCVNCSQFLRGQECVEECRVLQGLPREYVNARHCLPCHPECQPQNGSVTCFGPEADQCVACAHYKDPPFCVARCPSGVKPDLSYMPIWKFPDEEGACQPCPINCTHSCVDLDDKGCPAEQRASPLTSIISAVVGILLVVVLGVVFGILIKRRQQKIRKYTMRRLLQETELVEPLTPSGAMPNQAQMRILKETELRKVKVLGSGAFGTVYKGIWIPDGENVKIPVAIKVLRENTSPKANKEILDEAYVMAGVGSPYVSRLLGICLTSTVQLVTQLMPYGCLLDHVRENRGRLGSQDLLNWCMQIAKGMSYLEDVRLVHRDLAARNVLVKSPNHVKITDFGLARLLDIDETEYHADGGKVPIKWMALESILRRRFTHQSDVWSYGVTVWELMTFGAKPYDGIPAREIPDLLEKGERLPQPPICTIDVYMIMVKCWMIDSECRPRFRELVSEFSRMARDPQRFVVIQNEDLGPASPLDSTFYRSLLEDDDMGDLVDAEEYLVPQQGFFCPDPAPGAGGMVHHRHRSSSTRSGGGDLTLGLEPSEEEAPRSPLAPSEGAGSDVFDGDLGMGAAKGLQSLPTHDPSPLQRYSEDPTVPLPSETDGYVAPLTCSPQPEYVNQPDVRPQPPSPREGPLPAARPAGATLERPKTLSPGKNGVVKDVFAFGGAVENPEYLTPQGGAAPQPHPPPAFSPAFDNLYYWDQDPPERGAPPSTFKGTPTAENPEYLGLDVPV

Take `COc1ccc(Cl)cc1S(=O)(=O)N1CCN(c2ccc(F)cc2)CC1`: the viability in assay [1] was 80%; in assay [3], 80% (inactive); in assay [4], 90.1% (inactive); in [5] it was 75.8% (inactive); in [6] (setting [16]), 87.4%; in assay [6] (setting [17]), 75.8%. Moreover, the viability was 82.4% (inactive) in assay [12] and 89.7% (inactive) in assay [13]. The Her2 level in [2] was 82% (inactive). For the same molecule, the differential viability (reversal) in assay [6] (H69AR cells + 2 uM doxorubicin) is -11.6% (inactive). The inhibition in assay [7] is 4.23% (inactive); in assay [8] it was 12.7% (inactive); in assay [14], -0.355% (inactive). In addition, the growth inhibition is -13% (inactive) in assay [9] and -15.5% (inactive) in [10]. Also, in assay [11], the viability increase is -2.08% (inactive). Further, the RAM network inhibition in [15] is 1.85% (inactive).

On to `COc1cc(C(O)c2nc3ccccc3n2C)cc(OC)c1OC` (stereo not given), for which the viability in assay [1] is 91.5%; in assay [3] it was 91.5% (inactive); in [4], 99.8% (inactive); in assay [5] it was 103% (inactive); in assay [6] (setting [16]), 93.2%; in [6] (setting [17]), 103%. The viability in assay [12] was 94.1% (inactive); in assay [13] it was 93.3% (inactive). For the same molecule, the Her2 level in [2] was 100% (inactive). In addition, in assay [6] (H69AR cells + 2 uM doxorubicin), the differential viability (reversal) is 9.33% (inactive). Also, the inhibition in [7] is 1.95% (inactive); in assay [8] it was -7.33% (inactive); in [14] it was 1.35% (inactive). The growth inhibition in assay [9] was -7.22% (inactive); in assay [10] it was -9.59% (inactive). Also, the viability increase in assay [11] was -0.62% (inactive). The RAM network inhibition in assay [15] was 0.78% (inactive).

Turning to `CCOc1ccccc1NC(=O)CSc1nnc(Cc2cccn2C)n1-c1ccc(F)cc1`, the viability in [1] is 92.5%; in assay [3] it was 92.5% (inactive); in [4], 97.4% (inactive); in [5] it was 79.9% (inactive); in assay [6] (setting [16]), 78.6%; in assay [6] (setting [17]), 79.9%. In addition, the values for the viability in assay [12] and in assay [13] were 75.5% (inactive) and 78.2% (inactive), respectively. The Her2 level in [2] is 78.5% (inactive). In addition, the differential viability (reversal) in [6] (H69AR cells + 2 uM doxorubicin) is 1.24% (inactive). In addition, the inhibition in [7] is -1.28% (inactive); in assay [8], -1.17% (inactive); in assay [14], 1.11% (inactive). Besides, the growth inhibition is 5.28% (inactive) in assay [9] and 7.75% (inactive) in [10]. In addition, the viability increase in assay [11] is -5.25% (inactive). The RAM network inhibition in [15] was 4.07% (inactive).

For `COc1ccc(C2CC(c3ccc(Cl)cc3Cl)Nc3nc(N)nn32)cc1` (stereo not given), the viability in [1] was 94%; in assay [3] it was 94% (inactive); in assay [4], 115% (inactive); in assay [5] it was 94% (inactive); in [6] (setting [16]) it was 90.2%; in [6] (setting [17]), 94%. The values for the viability in assay [12] and in [13] were 85.3% (inactive) and 73.3% (inactive), respectively. Moreover, the Her2 level in assay [2] was 92% (inactive). The differential viability (reversal) in assay [6] (H69AR cells + 2 uM doxorubicin) was 3.8% (inactive). Besides, the inhibition in [7] is -1.67% (inactive); in assay [8], -0.5% (inactive); in assay [14], 2.17% (inactive). Also, the growth inhibition in [9] is 12.9% (inactive); in [10], 31.5% (inactive). In assay [11], the viability increase was 0.19% (inactive). Further, the RAM network inhibition in assay [15] was 8.01% (inactive).

As for `CC1CCCN(C(=O)c2cc3c(-c4ccc(Cl)cc4)nn(C)c3s2)C1` (stereo not given), the viability in assay [1] was 89%; in assay [3] it was 89% (inactive); in assay [4] it was 77.4% (inactive); in assay [5], 92.5% (inactive); in [6] (setting [16]), 91.7%; in assay [6] (setting [17]), 92.5%. The viability was 91.4% (inactive) in assay [12] and 93.3% (inactive) in assay [13]. The Her2 level in assay [2] was 87% (inactive). Moreover, the differential viability (reversal) in assay [6] (H69AR cells + 2 uM doxorubicin) is 0.84% (inactive). The inhibition was -1.54% (inactive) in [7], 3% (inactive) in [8] and 2.07% (inactive) in [14]. In addition, the growth inhibition in assay [9] was -9.3% (inactive); in assay [10] it was -3.9% (inactive). Further, the viability increase in [11] was -2.82% (inactive). For the same molecule, the RAM network inhibition in [15] was 1.62% (inactive).
